The list shows a part of the results. The true hit rate is not given.
B1: VH:VL chains; a variant is named by its letters at X, in order (parent)
chain 1: QVQLVQSGAEVKKPGASVKVSCKASGYTFTDYXMHWVRQAPGQGLEWMGXVNPNXXXTTYNQKFEGRVTMTTDTSTSTAYMELRSLRSDDTAVYYCARXNXLDXWGQGTTVTVSS
chain 2: DIQMTQSPSSLSASVGDRVTITCSVSSSVSSIYLHWYQQKPGKAPKLLIYSTSNLASGVPSRFSGSGSGTDFTLTISSLQPEDFATYYCQVYSGYPLTFGGGTKVEIK

Variants of: B1
Test: yeast display scFab, FACS + sequencing
Details: with MET
Method in brief: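 Two magnetic rounds on Protein A beads coated with HGFR-Fc, followed by FACS, were used to enrich a yeast surface scFab library mutated in the heavy-chain CDRs. FACS gated the top 50% antigen-positive cells after 3 h labelling at room temperature with 1 nM HGFR-Fc and anti-Myc in PBSB plus 1% milk. Binding to the antigen was scored positive when a sequence occurred in both antigen-positive samples from deep sequencing and negative when it occurred only in the input.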

| Variant | antigen binding call |
| --- | --- |
| DAKEGDAV | no binding |
| DTGGGAWD | no binding |
| YKARGSWD | binds |
| FREGASWD | no binding |
| FRAGSSWD | binds |
| YRRGDSAD | binds |
| VEAGSDGV | no binding |
| VEKEGDGV | no binding |
| DTTGSASF | no binding |
| YRKENYGD | no binding |
| YRAGGYGD | binds |
| YRAGGVGD | binds |
| VKGRGSAY | binds |
| YKGRGSAY | binds |
| VAGTGDVF | no binding |
| YRGKSAAV | binds |
| FKGRGFGV | no binding |
| FRGRGFGV | binds |
| YRGRTAAV | binds |
| YTGKSVAV | no binding |
| YRGRSAGV | binds |
| YRERTAAV | no binding |
| DTREGAVV | no binding |
| VAGGDYLV | no binding |

| Variant | antigen binding call |
| --- | --- |
| DKGGGDVA | no binding |
| AGEGNSWA | no binding |
| VAGTGDGA | no binding |
| YRGRTAGV | binds |
| DRGRDFGV | no binding |
| YAGRTAGV | no binding |
| YRGRSFGV | binds |
| YRGRGFGV | binds |
| YRRRTAAV | binds |
| VRGRDFGV | no binding |
| YRGRSFAV | no binding |
| SEARNDGA | no binding |
| DAGGDAGD | no binding |
| VTRGADAA | no binding |
| AARADDSV | no binding |
| YRTRGSLY | binds |
| YRTRGSGY | binds |
| YATEDDWV | no binding |
| VETGNAVY | no binding |
| SEARSDLY | no binding |
| FAEGSYAF | no binding |
| VGAEDDVA | no binding |
| SGETGDSV | no binding |
| FRGRGSAA | binds |

| Variant | antigen binding call |
| --- | --- |
| FRGRSSAA | binds |
| VTGRGDVA | no binding |
| DREEGAGV | no binding |
| DKEGGSGV | no binding |
| YREGGSGV | binds |
| YREGGAGV | binds |
| VEKEGDWY | no binding |
| SAREGDLA | no binding |
| VTAGDSAD | no binding |
| VRAKGSAD | binds |
| VAGTGSAD | no binding |
| VEEEGSAD | no binding |
| VRAGGSAD | binds |
| VARETDVA | no binding |
| VKGRGAWA | binds |
| VKTGGSWA | no binding |
| DEGRGSWA | no binding |
| VKGRGDAA | no binding |
| VKGRGSWA | binds |
| VKGRGFAA | no binding |
| VTRGADGV | no binding |
| VAGGDFGV | no binding |
| SKKTGSVD | no binding |
| FRGKGASD | binds |

| Variant | antigen binding call |
| --- | --- |
| SAGTGSWD | no binding |
| SKGKGSWD | binds |
| SKKRGSWD | binds |
| FRGKGSWD | binds |
| VEAGDDWV | no binding |
| SGRGNDGV | no binding |
| DTGGDDWF | no binding |
| DAGGGDAV | no binding |
| FAGTGSWD | no binding |
| FKGKGSWD | binds |
| YKGKGSWD | binds |
| FRGTSFGD chain 1 T58I | no binding |
| FRGTGFVD | binds |
| YAGTGFVD | no binding |
| FRGKGAWD | binds |
| AAGGNAWS chain 1 G66S | no binding |
| DGGKGAVD | no binding |
| FRGKGAVD | binds |
| FKGGSSAA | no binding |
| YKGGSSAA | binds |
| YKGGSAAA | binds |
| DKGGSAVV | no binding |
| DKGGSDVA | no binding |
| DKGEGAAA | no binding |

| Variant | antigen binding call |
| --- | --- |
| YKGRSAAA | binds |
| DEGGTDVF | no binding |
| DGGKNDWV | no binding |
| DAGGASSS | no binding |
| YTERNFGV | no binding |
| FRARSSGF | binds |
| FRGRGSGF | binds |
| FRGADSGF chain 1 R98K | no binding |
| FRGRDFLF | no binding |
| FTARSAGF | no binding |
| FRAGGSLF | binds |
| FRGGGSGF | binds |
| DRAGDSGF | no binding |
| DGGKNSVD | no binding |
| VEGGGFSV | no binding |
| VEAGDDAV | no binding |
| ATAGSDGV | no binding |
| DAARGDGA | no binding |
| VKGRSDVY | no binding |
| FRGRGSLF | binds |
| FRKRGSVF | binds |
| FRGRGSVF | binds |
| FRGRGALF | binds |
| ARAAGDVF | no binding |

| Variant | antigen binding call |
| --- | --- |
| YRGAGSGY | binds |
| YRGAGSGS | binds |
| YRGGSSGY | binds |
| YRGAGSGD | binds |
| AERRDDGA | no binding |
| VAGGGAGV | no binding |
| YAGGDDSA | no binding |
| VTTKSFGV | no binding |
| YRGAGAVY | binds |
| YRGAGAGS | binds |
| ARGAGYGS | no binding |
| YRGAGYGS | no binding |
| YRGAGAVS | binds |
| YAGAGAVY | no binding |
| YRGAGAWS | binds |
| DEETNSGA | no binding |
| AREGDDVA | no binding |
| YARRAAVS | no binding |
| YRGRAAVS | binds |
| YRGGGSGS | binds |
| YTGTSAVS | no binding |
| YRGRGFAY | binds |
| YAAGGFAY | no binding |
| YRGRGYAY | binds |

| Variant | antigen binding call |
| --- | --- |
| YKGAAFAD | no binding |
| YRGGGFAD | binds |
| YRGRGFAD | binds |
| VATGDDVA | no binding |
| SATKTVVV | no binding |
| VTGEDSGV | no binding |
| YKGRGFAY | binds |
| SKGASFAY | no binding |
| DTGTGDSA | no binding |
| DAGGGDVV | no binding |
| VEGGNDGA | no binding |
| YAGGGDWA | no binding |
| YRKRGSLV | binds |
| YRKRGSVV | binds |
| YRKGSSGV | binds |
| YRKRGDVV | binds |
| DREEGDVV | no binding |
| DAGGDDGA | no binding |
| AARADAVY | no binding |
| DARETFLD | no binding |
| SGREGDWD | no binding |
| VRKGGSGV | binds |
| YRKGGSGV | binds |
| YRKRGSLY | binds |

| Variant | antigen binding call |
| --- | --- |
| YRKRGSGV | binds |
| VEKGGSGV | no binding |
| YRKRGVGV | no binding |
| DGGGASSA | no binding |
| YTAGSDGA | no binding |
| SEARSDAD | no binding |
| VEGGGDVY | no binding |
| VAEKGDGV | no binding |
| VTAGDDGV | no binding |
| YGTAAFGF | no binding |
| VKRGDDVV | no binding |
| YKRGSAGF | binds |
| YKRGDAVF | binds |
| VGGGAAGF | no binding |
| YKRGSSGF | binds |
| YARADDVF | no binding |
| YKKGAAGF | binds |
| FGKGGFGY | no binding |
| YAARASGF | no binding |
| YKRGDSGF | binds |
| YARADSGD | no binding |
| YATEDSGF | binds |
| AGTKADVV chain 1 G108S | no binding |
| VGTKGSSA | no binding |

| Variant | antigen binding call |
| --- | --- |
| YKGKGSLY | binds |
| YKTKGSSY | binds |
| DATGGSSY | no binding |
| YKGKGSSY | binds |
| VKGKGDVY | no binding |
| YAGKTSAD | no binding |
| FRGKGSAD | binds |
| FRAKGSAD | binds |
| FKGKGSAD | binds |
| YRGKSSAD | binds |
| FKGRGSAA | binds |
| DAAGASVD | no binding |
| YTKGTSVA chain 1 E65K | no binding |
| DKEGGFGV | no binding |
| DEGGTDGS | no binding |
| SRATAYSD | no binding |
| YRGKGSAD | binds |
| VEGAADVD | no binding |
| VTGGGASF | no binding |
| YRKRGSVF | binds |
| YRKGSSVS | binds |
| YRTRSSVS | binds |
| DTKGDSVS | no binding |
| YRKGGSVS | binds |

Reference: the emibetuzumab library of Makowski et al. (2022)
